Measurements: ChEMBL document CHEMBL3433997, “St. Jude Leishmania screening dataset” (2016)

Experiments:
Format in all cases: functional
[1] = target: Solute carrier family 2, facilitated glucose transporter member 1 (Homo sapiens) (UniProt P11166); experiment: ST_JUDE_LEISH: Cytotoxicity at 2uM final concentration against transgenic Leishmania Mexicana promastigotes LmGLUT1 that are glucose transport deficient and complemented with the human glucose transporter GLUT1. Activity is measured by DNA content using SYBR green in vitro
Sequence of Solute carrier family 2, facilitated glucose transporter member 1 (Homo sapiens) (P11166 whole entry): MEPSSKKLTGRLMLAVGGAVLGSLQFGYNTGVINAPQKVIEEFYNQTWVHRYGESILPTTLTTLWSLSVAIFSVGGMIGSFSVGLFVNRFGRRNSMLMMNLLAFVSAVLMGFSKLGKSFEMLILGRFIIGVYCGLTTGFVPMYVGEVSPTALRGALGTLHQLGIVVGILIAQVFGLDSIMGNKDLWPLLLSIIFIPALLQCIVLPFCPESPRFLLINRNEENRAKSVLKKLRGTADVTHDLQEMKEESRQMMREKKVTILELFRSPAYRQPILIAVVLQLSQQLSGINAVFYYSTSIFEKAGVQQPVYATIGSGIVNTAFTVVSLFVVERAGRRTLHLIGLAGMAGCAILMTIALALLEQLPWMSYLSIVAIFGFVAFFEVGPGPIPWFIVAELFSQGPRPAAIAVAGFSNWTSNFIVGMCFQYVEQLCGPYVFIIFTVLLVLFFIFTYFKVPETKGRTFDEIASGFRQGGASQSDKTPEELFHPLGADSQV

[2] = target: Hexose transporter 1 (Plasmodium falciparum) (UniProt O97467); experiment: ST_JUDE_LEISH: Cytotoxicity at 2uM final concentration against transgenic Leishmania Mexicana promastigotes LmPfHT that are glucose transport deficient and complemented with the Plasmodium falciparum hexose transporter. Activity is measured by DNA content using SYBR green in vitro
[3] = target: Glucose transporter (Leishmania mexicana) (UniProt O61059); experiment: ST_JUDE_LEISH: Cytotoxicity at 2uM final concentration against transgenic Leishmania Mexicana promastigotes LmGT2 that are glucose transport deficient and complemented with the L. Mexicana glucose transporter 2. Activity is measured by DNA content using SYBR green in vitro

CCC(C)Oc1ccc(CCCON2C(N)=NC(N)=NC2(C)C)cc1 (stereo not drawn)
inhibition [1]: 12.6%
inhibition [2]: 20.2%
inhibition [3]: 13.8%

CN(C)Cc1cccc(-c2cnc(N)c(-c3nc4cc(S(C)(=O)=O)ccc4[nH]3)c2)c1
inhibition [1]: 2.57%
inhibition [2]: 5.29%
inhibition [3]: 3.97%

O=C1Nc2cccc3c2C1(CCCCCN1CCC(c2c[nH]c4ccncc24)CC1)CCC3 (stereo not drawn)
inhibition [1]: 1%
inhibition [2]: 2.45%
inhibition [3]: -0.95%

CCOc1cc(C(=O)NCCN2CCCCC2)ccc1-c1nc2cc(Cl)ccc2[nH]1
inhibition [1]: 1.06%
inhibition [2]: 1.42%
inhibition [3]: 2.06%

O=C(Nc1cccc(-c2nn3ncccc3c2-c2ccnc(Nc3ccccc3)n2)c1)c1c(F)cccc1F
inhibition [1]: 3.26%
inhibition [2]: 11%
inhibition [3]: 2.04%

Cc1cccc2nc(-c3ccc(-c4cccc(NC(=O)C(C)CN5CCN(C)CC5)c4)cc3)[nH]c12 (stereo not drawn)
inhibition [1]: 3.33%
inhibition [2]: 0.81%
inhibition [3]: 5.85%

COc1ccnc(NCCCNCc2cn(S(=O)(=O)c3ccccc3)c3ccccc23)c1
inhibition [1]: 2.74%
inhibition [2]: 3.67%
inhibition [3]: 0.11%

COc1ccc2cc(C(=O)NC3CCC(CCN4CCc5cc(C#N)ccc5C4)CC3)[nH]c2c1 (stereo not drawn)
inhibition [1]: 3.48%
inhibition [2]: 0.58%
inhibition [3]: 3.6%

CC1CN(Cc2cccc(F)c2)CCN1c1ccc(NC(=O)c2cccs2)cc1 (stereo not drawn)
inhibition [1]: -0.87%
inhibition [2]: -1.57%
inhibition [3]: -2.09%

CCCN(CCC)CCCN(CCCN(CCC)CCC)c1cc(C)nc(Nc2ccc3cc(Br)ccc3c2)n1
inhibition [1]: 50.9%
inhibition [2]: 35.1%
inhibition [3]: 37.8%

O=C(CN1CCCC1)Nc1cccc(C(=O)Nc2cccc(C(F)(F)F)c2)c1
inhibition [1]: 1.71%
inhibition [2]: 1.57%
inhibition [3]: 3.18%

O=C(CCNc1ccnc(NCCc2ccccc2)n1)Nc1ccccc1
inhibition [1]: -0.28%
inhibition [2]: 3.7%
inhibition [3]: 2.66%

Oc1ccc2c(c1CNC1CCCCC1)CCCC2
inhibition [1]: 5.27%
inhibition [2]: 3.89%
inhibition [3]: 4.96%

OCCN1CCN(Cc2ccc(-c3cccc(-c4nc5ccccc5[nH]4)c3)cc2)CC1
inhibition [1]: -1.4%
inhibition [2]: -2.88%
inhibition [3]: -1.5%

O=C(Nc1ccc(Cl)cc1F)NC1CCN(CCCCCNC(=O)C2CC2c2ccc(Cl)c(Cl)c2)CC1 (stereo not drawn)
inhibition [1]: 1.08%
inhibition [2]: 0.8%
inhibition [3]: 3.62%

COc1ccc(CNC(=O)c2cnc3c(O)cccc3c2Nc2cccc(NC(=O)c3ccc(-c4ccccc4)cc3)c2)cc1
inhibition [1]: 76.8%
inhibition [2]: 79.7%
inhibition [3]: 64.3%
